Calls of active or inactive are those of the source.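 Rule for the calls: active = blocks over 70% of labeled estradiol binding at 10 µM, or over a set limit at 100 nM; inactive = the rest.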

The assay concerns the target Estrogen receptor beta (Homo sapiens) (UniProt Q92731). Briefly: ERbeta ligand binders by competition, primary screen, cell-based, Cos7 ERbeta-GFP, flow cytometry (AID 1210).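 Note: 0% = DMSO vehicle wells and 100% = complete loss of labeled estradiol signal.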 The settings on record: fluorescent estrogen binding, stronger effect = higher value. (A flow cytometer gives signals particle by particle.)
[1] abbreviates: ligand binding inhibition, at 0.1 µM.

Chain of Estrogen receptor beta (Homo sapiens) (Q92731 whole entry, looked up): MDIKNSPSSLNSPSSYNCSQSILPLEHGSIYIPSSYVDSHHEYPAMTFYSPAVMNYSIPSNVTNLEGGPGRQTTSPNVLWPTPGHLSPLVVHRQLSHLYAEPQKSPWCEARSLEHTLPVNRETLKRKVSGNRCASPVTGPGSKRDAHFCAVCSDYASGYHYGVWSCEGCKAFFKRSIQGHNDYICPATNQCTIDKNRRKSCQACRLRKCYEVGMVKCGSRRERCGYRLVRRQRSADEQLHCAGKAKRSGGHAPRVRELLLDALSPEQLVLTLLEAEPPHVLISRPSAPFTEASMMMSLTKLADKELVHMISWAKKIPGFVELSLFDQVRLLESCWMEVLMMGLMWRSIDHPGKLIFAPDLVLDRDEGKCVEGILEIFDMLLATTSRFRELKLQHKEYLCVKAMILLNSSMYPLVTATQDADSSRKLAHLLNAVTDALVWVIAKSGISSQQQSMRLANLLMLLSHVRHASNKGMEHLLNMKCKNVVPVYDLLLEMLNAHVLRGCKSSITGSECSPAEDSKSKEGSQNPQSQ

As to `CCOC(=O)c1cc2c(c(CSc3nc4ccccc4c(=O)n3Cc3ccco3)c1)OCOC2`, the inhibition runs as follows: (at 10 µM) 67% (inactive); under setting [1], 4%.

With `Cc1[nH]c2ccc(-c3nnc(SCC(=O)c4ccccc4F)o3)cc2c1C`, the inhibition (at 10 µM) was 18% (inactive) and the inhibition under setting [1] was 28%.

`CCc1nc(N)nc(N)c1-c1ccc(Cl)cc1`: the inhibition runs as follows: (at 10 µM) 38% (inactive); under setting [1], 25%.

On to `C=C(C)CNC(=S)NNC(=O)CCn1c2cc(Cl)ccc2c2ccc(Cl)cc21`, for which the inhibition by setting is: (at 10 µM) 18% (inactive); under setting [1], 20%.

In the case of `CCn1c(SCC(=O)c2ccc(O)c(O)c2)nnc1-c1ccccc1OC`, the inhibition reads like this: (at 10 µM) 58% (inactive); under setting [1], 3%.

Consider `Cc1nc2ccc(C(=O)O)cc2[nH]1`, for which the inhibition is 31% (inactive) (at 10 µM) and 47% under setting [1].

In the case of `Nc1ccc(/C=C/C(=O)c2ccco2)cc1`, the inhibition (at 10 µM) was 0% (inactive) and the inhibition under setting [1] stood at 37%.

Take `CCc1ccc(Nc2nc(N)nc(CSc3nnnn3-c3ccccc3)n2)cc1`: the inhibition was 67% (inactive) (at 10 µM) and 8% under setting [1].

Consider `CCN(CC)c1ccc2c(c1)oc(=O)c1c(Cl)cc(=O)oc12`, for which the inhibition (at 10 µM) is 33% (inactive) and the inhibition under setting [1] amounted to 18%.

Take `CCSc1nnc(NC(=O)C2Cc3ccccc3CN2C(=O)c2ccco2)s1` (stereo unspecified): the inhibition by setting is: (at 10 µM) 45% (inactive); under setting [1], 34%.

Take `Cc1ccc(-n2nnnc2SCC(=O)Nc2ccc3c(c2)COC3=O)cc1C`: the inhibition is 15% (inactive) (at 10 µM) and 2% under setting [1].

`CC(C)(C)NC(=O)c1ccc2c(c1)C1C3CCC(C3)C1C(c1ccccc1)N2` (stereo unspecified): the inhibition runs as follows: (at 10 µM) 3% (inactive); under setting [1], 64%.

For `CC(=O)Nc1nonc1-c1nc2ccccc2n1N(C(C)=O)C(C)=O`, the inhibition reads like this: (at 10 µM) 35% (active); under setting [1], 70%.

In the case of `CCCSC1=N/C(=C\C=C\c2ccco2)C(=O)S1`, the inhibition by setting is: (at 10 µM) 47% (inactive); under setting [1], 31%.

As for `O=S(=O)(NCC(O)COCc1ccco1)c1cccs1` (stereo unspecified), the inhibition is, setting by setting: (at 10 µM) 12% (inactive); under setting [1], 20%.

Take `Cc1ccc(C(=O)ONc2ccc(N=NC(=O)c3ccccc3O)cc2)cc1`: the inhibition runs as follows: (at 10 µM) 58% (inactive); under setting [1], 28%.

Turning to `CCn1c(SCC(=O)Nc2cccc(F)c2)nnc1-c1cc2cc(Br)ccc2o1`, the inhibition (at 10 µM) was 39% (inactive) and the inhibition under setting [1] was found to be 12%.

For the compound `O=C(CSc1nnc(SCC(=O)c2ccco2)s1)c1ccco1`, the inhibition (at 10 µM) was 56% (inactive) and the inhibition under setting [1] was 33%.

For the compound `O=C(Nc1nccs1)c1ccc2nccnc2c1`, the inhibition was 36% (inactive) (at 10 µM) and 25% under setting [1].

As for `O=C(CSc1nc2c(cnn2-c2ccccc2)c(=O)[nH]1)c1ccc(Cl)cc1`, the inhibition (at 10 µM) was 39% (inactive) and the inhibition under setting [1] came out at 34%.

As for `COC(=O)c1ccc2c(=O)n(CCCCCC(=O)NCc3ccc4c(c3)OCO4)c(=O)[nH]c2c1`, the inhibition is 68% (inactive) (at 10 µM) and 20% under setting [1].

Regarding `COC(=O)c1c(NC(=O)Cc2cccs2)sc2c1CCCC2`, the inhibition (at 10 µM) is 41% (inactive) and the inhibition under setting [1] was found to be 18%.

Take `CC(=O)c1cccc(NC(=O)Cc2cccs2)c1`: the inhibition reads like this: (at 10 µM) 11% (inactive); under setting [1], 23%.

Turning to `Nc1ccc(N2CCN(C(=O)c3ccco3)CC2)cc1`, the inhibition (at 10 µM) was 49% (inactive) and the inhibition under setting [1] worked out at 25%.

With `Cc1nc2sccn2c1-c1nc(-c2cc3ccccc3o2)cs1`, the inhibition runs as follows: (at 10 µM) 43% (inactive); under setting [1], 9%.

In the case of `CCCc1cc(-n2ccnc2)n2c(nc3ccccc32)c1C#N`, the inhibition was 32% (active) (at 10 µM) and 75% under setting [1].

In the case of `CCC(Sc1ncnc2sc(C)c(C)c12)C(=O)OC` (stereo unspecified), the inhibition is 27% (inactive) (at 10 µM) and 41% under setting [1].

For the compound `O=C(Nc1cccc2cccc(NC(=O)c3ccco3)c12)c1ccco1`, the inhibition by setting is: (at 10 µM) 24% (inactive); under setting [1], 22%.

The inhibition is the percentage by which the read-out fell short of the control.

Values taken from PubChem BioAssay AID1210 (NMMLSC, 2008).
